Compounds without any hit were thinned out: in the full panel of roughly 83,000, 20% have a hit.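 Cells were grown in 96-well plates and exposed to the test compound at a single concentration for 48 hours; results are reported as percent growth, with values below 10 considered active.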 A number with no mark means an inactive call. Calls of active or inactive are those of the source.
Legend:
Test in all cases: NCI-60 one-dose screen, 48 h (100 = growth as untreated, 0 = no growth, -100 = all killed)
HT29 colon = conditions: 10 µM unless noted
SNB-75 CNS = conditions: 10 µM unless noted
SNB-19 CNS = conditions: 10 µM unless noted
U251 CNS = conditions: 10 µM unless noted
PC-3 prostate = conditions: 10 µM unless noted
UACC-62 melanoma = conditions: 10 µM unless noted
LOX IMVI melanoma = conditions: 10 µM unless noted
SK-MEL-28 melanoma = conditions: 10 µM
SK-MEL-2 melanoma = conditions: 10 µM unless noted
EKVX NSCLC = conditions: 10 µM unless noted
SN12C renal = conditions: 10 µM unless noted
UO-31 renal = conditions: 10 µM unless noted
TK-10 renal = conditions: 10 µM unless noted
ACHN renal = conditions: 10 µM unless noted
CAKI-1 renal = conditions: 10 µM unless noted
A498 renal = conditions: 10 µM unless noted
CCRF-CEM leukemia = conditions: 10 µM unless noted
MOLT-4 leukemia = conditions: 10 µM unless noted
SR leukemia = conditions: 10 µM unless noted
SK-MEL-5 melanoma = conditions: 10 µM unless noted

Row | SMILES | growth (HT29 colon) | growth (SNB-75 CNS) | growth (SNB-19 CNS) [%] | growth (U251 CNS) | growth (PC-3 prostate) | growth (UACC-62 melanoma) | growth (LOX IMVI melanoma) | growth (SK-MEL-28 melanoma) | growth (SK-MEL-2 melanoma) | growth (EKVX NSCLC) | growth (SN12C renal) | growth (UO-31 renal) | growth (TK-10 renal) | growth (ACHN renal) | growth (CAKI-1 renal) | growth (A498 renal) | growth (CCRF-CEM leukemia) | growth (MOLT-4 leukemia) | growth (SR leukemia) [%] | growth (SK-MEL-5 melanoma) [%]
1 | Cn1nc(C(F)(F)F)c(-c2ccc(Cl)c(C(F)(F)F)c2)c1-c1ccc(OCc2ccc(Cl)cc2)cc1O | 20.4% | 47.7% | 19.2 | 0.822% (active) | 3.78% (active) | 19.7% | 5.24% (active) | 31.2% | 1.95% (active) | 12.8% | 6.24% (active) | -6.34% (active) | 0.361% (active) | 5.21% (active) | 19.8% | 5.29% (active) | 9.89% (active) | 12.3% | 25.1 | 
2 | O=c1c2cc(F)cc(Cl)c2sc2c(Cl)nc3ccccc3c12 | 101% | 84.6% | 96.5 | 105% | 98.9% | 92.2% | 80.9% | 108% | 108% | 97.9% | 76.8% | 72.6% | 151% | 95.3% | 90.7% | 103% | 86.9% | 103% |  | 
3 | Cc1nn(-c2nc3ccccc3[nH]2)c2c1C(c1ccc(OCC(N)=O)cc1)CC(=O)N2 (stereo unspecified) | 109% | 92.3% | 103 | 110% | 97.4% | 97.8% | 109% | 105% | 107% | 96.9% | 101% | 81.9% | 114% | 102% | 89.5% | 79.1% | 22.5% | -20.1% (active) | 117 | 
4 | CCCCC1CCc2cccc3c(SCC(=O)N(C)c4ccc(Cl)cc4)cc[n+]1c23 (stereo unspecified) | 106% | 109% | 97.2 | 108% | 106% | 96.3% |  |  | 111% | 125% | 104% | 103% | 109% | 105% | 99.1% | 114% | 108% | 98.7% | 101 | 102
5 | COc1ccccc1CNC(=O)C1c2ccccc2C(=O)N(CC(C)C)C1c1cccs1 (stereo unspecified) | 11.9% | 67.5% | 90.6 | 49.7% | 47.8% | 46.4% |  | 58.1% | 87.2% |  | 76.6% | 92% | 75.9% | 54.2% | 53.4% | 42.4% | 24% | 27.1% | 17.3 | 52.2
6 | O=C(CCc1nnc2sc(-c3ccc(Cl)cc3Cl)nn12)c1nc2ncccc2[nH]1 | -13% (active) | 35.3% | 26.9 | -74.2% (active) | -38.6% (active) | -36.6% (active) | -88.3% (active) | -9.94% (active) | -11.5% (active) | -26.2% (active) | -7.29% (active) | -82% (active) | -31.6% (active) | -48% (active) | -15.7% (active) | -68.6% (active) | 6.98% (active) | 5.44% (active) |  | 
7 | COc1ccc(-c2cn[nH]c2-c2cc(OC)c(OC)c(OC)c2)cc1OCc1ccccc1 | 84.9% | 5.94% (active) | 41.1 | 12% | 22.4% | 21.8% | 21.5% | 48.5% | 2.98% (active) | 33.5% | 62.3% | 25.6% | 50.9% | 34.1% | 28.9% | -18.9% (active) | 47% | 64.5% | 27.5 | 
8 | O=C(COc1cc(O)c2c(=O)cc(-c3ccccc3)oc2c1)Nc1ccccc1 | 106% | 88% | 87.4 | 93.7% | 86.2% | 93.7% |  | 107% |  | 103% | 89.9% | 80.2% | 103% | 57.9% | 77.9% | 98.8% | 94.4% | 91.1% |  | 99

Source: PubChem BioAssay (NCI)
